Experimental data taken from publication PMC8384837, “Expanding the binding specificity for RNA recognition by a PUF domain”.

Legend:
Experiment in all cases: yeast three-hybrid, YBZ-1, SC-Leu-His + 0.5 mM 3-AT, 4 days
Conditions in all cases: tags: N-Gal4 AD-HA kept; label: inside an RPR1-promoter hybrid RNA with tandem MS2 sites; ssRNA
[1] = molecular target: PUM1 PUF domain R3-DNE (Homo sapiens, UniProt Q14671 828-1176, C935D;R936N;Q939E)
Outline: (§1)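 Each repeat of the Pumilio-1 PUF domain was randomized at its three base-contacting residues, and these libraries were co-expressed from a centromeric plasmid with matching RNA elements in strain YBZ-1. After four days on SC-Leu (input) or SC-Leu-His + 0.5 mM 3-AT (selection), the repeat regions were PCR-amplified and Illumina-sequenced. The interaction score compares variant frequency between input and selection as a log change, computed in log2 with a pseudocount of 1 for absent variants.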

[2] = molecular target: PUM1 PUF domain R3-YRG (Homo sapiens, UniProt Q14671 828-1176, C935Y;Q939G)
Outline: as §1

[3] = molecular target: PUM1 PUF domain R8-KHF (Homo sapiens, UniProt Q14671 828-1176, N1122K;Y1123H;Q1126F)
Outline: as §1

[4] = molecular target: PUM1 PUF domain R3-KPG (Homo sapiens, UniProt Q14671 828-1176, C935K;R936P;Q939G)
Outline: as §1

[5] = molecular target: PUM1 PUF domain R5-RSN (Homo sapiens, UniProt Q14671 828-1176, C1007R;R1008S;Q1011N)
Outline: as §1

[6] = molecular target: PUM1 PUF domain R5-RAI (Homo sapiens, UniProt Q14671 828-1176, C1007R;R1008A;Q1011I)
Outline: as §1

[7] = molecular target: T1, PUM1 PUF domain R6-LFC (Homo sapiens, UniProt Q14671 828-1176, N1043L;Y1044F;Q1047C)
T1 sequence: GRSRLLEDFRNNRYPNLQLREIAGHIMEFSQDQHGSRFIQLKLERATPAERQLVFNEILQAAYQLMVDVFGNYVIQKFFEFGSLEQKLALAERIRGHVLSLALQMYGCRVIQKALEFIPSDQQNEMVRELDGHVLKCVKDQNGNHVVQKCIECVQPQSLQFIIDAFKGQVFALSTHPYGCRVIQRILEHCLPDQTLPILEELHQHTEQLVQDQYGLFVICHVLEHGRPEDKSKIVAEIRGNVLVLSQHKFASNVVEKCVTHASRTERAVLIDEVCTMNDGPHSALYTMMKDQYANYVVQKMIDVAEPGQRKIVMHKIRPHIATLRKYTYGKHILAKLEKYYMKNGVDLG
Outline: as §1

[8] = molecular target: PUM1 PUF domain R8-KYP (Homo sapiens, UniProt Q14671 828-1176, N1122K;Q1126P)
Outline: as §1

[9] = molecular target: PUM1 PUF domain R4-RGY (Homo sapiens, UniProt Q14671 828-1176, N971R;H972G;Q975Y)
Outline: as §1

[10] = molecular target: PUM1 PUF domain R3-THE R4-TFR R7-NPG (Homo sapiens, UniProt Q14671 828-1176, C935T;R936H;Q939E;N971T;H972F;Q975R;S1079N;N1080P;E1083G)
Outline: as §1

Sequence of PUM1 PUF domain R5-RAI (Q14671 828-1176 C1007R/R1008A/Q1011I): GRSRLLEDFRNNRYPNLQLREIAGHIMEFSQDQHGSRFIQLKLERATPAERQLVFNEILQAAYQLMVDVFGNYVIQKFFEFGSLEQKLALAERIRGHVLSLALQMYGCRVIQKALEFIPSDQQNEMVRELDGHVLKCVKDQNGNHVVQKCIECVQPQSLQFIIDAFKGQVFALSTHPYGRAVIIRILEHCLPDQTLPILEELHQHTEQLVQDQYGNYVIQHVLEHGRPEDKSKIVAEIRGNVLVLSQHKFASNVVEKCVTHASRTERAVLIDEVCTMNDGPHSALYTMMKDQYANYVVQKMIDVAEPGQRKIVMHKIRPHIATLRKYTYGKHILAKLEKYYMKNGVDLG
Sequence of PUM1 PUF domain R3-DNE (Q14671 828-1176 C935D/R936N/Q939E): as the sequence (Q14671 828-1176 C1007R/R1008A/Q1011I) above, with C108D, R109N, Q112E, R180C, A181R, I184Q counted along it
Sequence of PUM1 PUF domain R3-THE R4-TFR R7-NPG (Q14671 828-1176 C935T/R936H/Q939E/N971T/H972F/Q975R/S1079N/N1080P/E1083G): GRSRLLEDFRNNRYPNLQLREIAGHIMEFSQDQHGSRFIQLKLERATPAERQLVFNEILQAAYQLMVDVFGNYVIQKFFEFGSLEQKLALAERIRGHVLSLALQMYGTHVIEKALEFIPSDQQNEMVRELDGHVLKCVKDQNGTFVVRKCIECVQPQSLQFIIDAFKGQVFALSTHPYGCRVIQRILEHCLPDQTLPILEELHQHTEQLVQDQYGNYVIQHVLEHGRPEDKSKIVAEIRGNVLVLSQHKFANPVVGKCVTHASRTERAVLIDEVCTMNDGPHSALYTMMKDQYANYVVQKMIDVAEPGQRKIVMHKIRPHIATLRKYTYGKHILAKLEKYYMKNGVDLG
Sequence of PUM1 PUF domain R3-YRG (Q14671 828-1176 C935Y/Q939G): as the sequence (Q14671 828-1176 C1007R/R1008A/Q1011I) above, with C108Y, Q112G, R180C, A181R, I184Q counted along it

GGCUAGAACUAGUGGAUCCCCCGGCGCCCGGCGGCUCGAGCCCGGGUAAGUGUAAGUAGUCUGCAUGCCGCCGGGCGCCAUGCCUGCAGGUCGACUCUAGAAAACAUG
binding signal [1]: 3.35 log2 enrichment (interaction score)
binding signal [2]: 3.84 log2 enrichment (interaction score)

GGCUAGAACUAGUGGAUCCCCCGGCGCCCGGCGGCUCGAGCCCGGGUAAGGGUAAAUAGUCUGCAUGCCGCCGGGCGCCAUGCCUGCAGGUCGACUCUAGAAAACAUG
binding signal [3]: 2.25 log2 enrichment (interaction score)

GGCUAGAACUAGUGGAUCCCCCGGCGCCCGGCGGCUCGAGCCCGGGUAAGUGUAAUUAGUCUGCAUGCCGCCGGGCGCCAUGCCUGCAGGUCGACUCUAGAAAACAUG
binding signal [4]: 4.43 log2 enrichment (interaction score)

GGCUAGAACUAGUGGAUCCCCCGGCGCCCGGCGGCUCGAGCCCGGGUAAGUGUUAAUAGUCUGCAUGCCGCCGGGCGCCAUGCCUGCAGGUCGACUCUAGAAAACAUG
binding signal [5]: 3.26 log2 enrichment (interaction score)
binding signal [6]: 2.49 log2 enrichment (interaction score)

GGCUAGAACUAGUGGAUCCCCCGGCGCCCGGCGGCUCGAGCCCGGGUAAGUGUAAAUAGUCUGCAUGCCGCCGGGCGCCAUGCCUGCAGGUCGACUCUAGAAAACAUG
binding signal [7]: 3.09 log2 enrichment (interaction score)
binding signal [5]: 0.8 log2 enrichment (interaction score)
binding signal [8]: 4.91 log2 enrichment (interaction score)
binding signal [9]: 5.07 log2 enrichment (interaction score)

GGCUAGAACUAGUGGAUCCCCCGGCGCCCGGCGGCUCGAGCCCGGGUAAGUGUCAAUAGUCUGCAUGCCGCCGGGCGCCAUGCCUGCAGGUCGACUCUAGAAAACAUG
binding signal [5]: 3.76 log2 enrichment (interaction score)
binding signal [6]: 0.78 log2 enrichment (interaction score)

GGCUAGAACUAGUGGAUCCCCCGGCGCCCGGCGGCUCGAGCCCGGGUAAGUUUACGUAGUCUGCAUGCCGCCGGGCGCCAUGCCUGCAGGUCGACUCUAGAAAACAUG
binding signal [10]: 5.28 log2 enrichment (interaction score)
